± gives the standard deviation of the averaged measurements. Over roughly 25,000 sequences, “ln(normalized median fluorescence intensity)” has its median near 8.6; the highest 2% begin near 10. Only a selection was taken, and the highest values are over-represented in it overall.

For the assay, the system named is PfAP2-EXP AP2 domain (GST-tagged). As to the kind of experiment: gcPBM binding intensity (ln(normalized median fluorescence intensity)); higher = stronger DNA binding. The method, boiled down:
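An Agilent 4 × 180k array carrying primer-extended double-stranded 36-bp intergenic genomic probes and negative controls received GST-tagged P. falciparum DNA-binding domains expressed in E. coli, about 25 μg on average, for 1 h. The binding buffer contained 1× PBS, 1% milk, 0.2 mg/ml BSA, 0.5% salmon testes DNA and 0.03% Triton X-100. Binding intensity is the top Masliner-normalised natural-log median intensity across replicate spots of either probe orientation, read after Alexa488 anti-GST antibody staining and a 488 nm scan.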
Turning to “TATATATATTAATTTATTTATTTGTTTATTTATTTA [CACACA_negctrl_site185]”, the “gcPBM binding intensity (ln)” value amounted to 8.41 ± 0.18.

Regarding “ACATAAATAAATTAATGTACATATATATTTGTATAT [XGTACX_site3160]”, the “gcPBM binding intensity (ln)” value stood at 8.36 ± 0.28.

Take “TCACACATATATTCATGTACATATTAATATTTCCAT [XGTACX_site5387]”: the “gcPBM binding intensity (ln)” value was found to be 8.85 ± 0.44.

Consider “ATATTATGAAGGGATATTTTCAAAAATATTAGGAGA [CACACA_negctrl_site942]”, for which the “gcPBM binding intensity (ln)” value is 8.64 ± 0.41.

For the sequence “GTAAGTTGTGCATTCACACACATATAAATATAAATA [CACACA_site7536]”, the “gcPBM binding intensity (ln)” value amounted to 8.66 ± 0.24.

Take “ATAATAAAAATATATACATGCATTATTATATATATA [TGCATGCA_site799]”: the “gcPBM binding intensity (ln)” value was determined as 8.97 ± 0.16.

On to “CGCATAAAGACAAGAACACACATATAGATTGTAGTA [CACACA_site3693]”, for which the “gcPBM binding intensity (ln)” value was 8.27 ± 0.49.

In the case of “TATAATAATACGTATTGTACTATTAGGTTAATTCGT [XGTACX_site264]”, the “gcPBM binding intensity (ln)” value is 8.34 ± 0.33.

For the sequence “TTTATTATCTTATTCACACACATATATAAATATGTA [CACACA_site7369]”, the “gcPBM binding intensity (ln)” value stood at 8.58 ± 0.4.

Regarding “ATTTGTATATAATATATATAATTTTTTTTTTTTGTT [XGTACX_negctrl_site425]”, the “gcPBM binding intensity (ln)” value was 8.2 ± 0.31.

On to “TTCCCCCCCAGACACACACACACATACATACCACAT [CACACA_site2305]”, for which the “gcPBM binding intensity (ln)” value was determined as 10.5 ± 0.24.

In the case of “TTTCTTTTTATATTCACACATAAATATATATATATA [CACACA_site6053]”, the “gcPBM binding intensity (ln)” value was determined as 9.81 ± 0.28.

Consider “AAAATTAAATTATAAGCACACACATATATATATATA [CACACA_site9105]”, for which the “gcPBM binding intensity (ln)” value was determined as 10.2 ± 0.52.

With “TATTGCCCGAAACACACACACATATATATATATATA [CACACA_site2491]”, the “gcPBM binding intensity (ln)” value amounted to 10.3 ± 0.2.

Consider “AATGACAACCTTGTCACACATATATATATATATATA [CACACA_site5977]”, for which the “gcPBM binding intensity (ln)” value was determined as 10.2 ± 0.4.

For “TTTTTTTTTTTTTTTTATTTATATATATATATATAT [CACACA_negctrl_site582]”, the “gcPBM binding intensity (ln)” value is 9.98 ± 0.23.

With “TTTTTTTTTTTTTTTACACACAAATGTATACTATAT [CACACA_site1787]”, the “gcPBM binding intensity (ln)” value turned out to be 8.46 ± 0.43.

For “ATGCATATATTTATGTGTACATATATTTGTAGGGGG [XGTACX_site6063]”, the “gcPBM binding intensity (ln)” value amounted to 10.6 ± 0.19.

Turning to “TGCATATACTCAAGCACACATATATATATATATATA [CACACA_site4733]”, the “gcPBM binding intensity (ln)” value worked out at 10.2 ± 0.33.

“ATTACATGCAATATATGTACGTAATATATATATATA [XGTACX_site2300]”: the “gcPBM binding intensity (ln)” value was found to be 9.91 ± 0.38.

For “TAATTGTAGACATGCACACACAAATATTATATATGT [CACACA_site845]”, the “gcPBM binding intensity (ln)” value turned out to be 8.72 ± 0.45.

As for “TCTGGCATATAATATTGTACACATATATATATATAT [XGTACX_site8182]”, the “gcPBM binding intensity (ln)” value was found to be 10.2 ± 0.33.

For the sequence “ATATATTTTAATTGTTGTACATATTAAATAAATAGG [XGTACX_site2311]”, the “gcPBM binding intensity (ln)” value worked out at 8.47 ± 0.49.

On to “TATTAAAATTAAAAAAAAAAAAAAAAGCAATAAAAA [XGTACX_negctrl_site426]”, for which the “gcPBM binding intensity (ln)” value was 8.33 ± 0.71.

On to “GATGCTAAAATTTATACACACAAAAAAAAAAAATTC [CACACA_site3284]”, for which the “gcPBM binding intensity (ln)” value worked out at 8.47 ± 0.46.

Turning to “TAAAAATCCACAAGCACACAAATGTACATATATATA [CACACA_site2462]”, the “gcPBM binding intensity (ln)” value stood at 8.71 ± 0.24.

In the case of ATTATTAATAATTGTGTGCACAAATATTTATATGCT, the “gcPBM binding intensity (ln)” value worked out at 8.86 ± 0.092.

Take “ACACATAATATGTGTAGTACTTTTTCTTTAACATTA [XGTACX_site1436]”: the “gcPBM binding intensity (ln)” value came to 8.64 ± 0.36.

With “CTGAAATTAACAAAAGTGCATAAAAATAAAAAATAT [GTGCAC_site9652]”, the “gcPBM binding intensity (ln)” value came out at 8.99 ± 0.29.

Regarding “AAAAAAAAAACACACACATGCACATCATATTATATA [TGCATGCA_site133]”, the “gcPBM binding intensity (ln)” value came to 8.72 ± 0.54.

Take “TATATAAATATATATACACACAAAAAAAAAAAAAAA [CACACA_site1406]”: the “gcPBM binding intensity (ln)” value came out at 8.36 ± 0.52.

As for “AAAAAAATAAATAAATGTACATATATAAAACATTGT [XGTACX_site2136]”, the “gcPBM binding intensity (ln)” value is 8.87 ± 0.33.

With “TTGTTGATTGTTATTTATCATTAGATGTAAAATATG [CACACA_negctrl_site927]”, the “gcPBM binding intensity (ln)” value came to 8.39 ± 0.3.

With “ATGTAGAATTGTAAATGTACATGAAACACATATTCA [XGTACX_site3436]”, the “gcPBM binding intensity (ln)” value amounted to 8.79 ± 0.34.

For the sequence “CTATATATATATTTCAGTACATATTAAGAATATATA [XGTACX_site4860]”, the “gcPBM binding intensity (ln)” value turned out to be 8.31 ± 0.38.

For the sequence “TATATATATATATATGCACACATTTATACAATTTTA [CACACA_site2986]”, the “gcPBM binding intensity (ln)” value turned out to be 10.2 ± 0.3.

Take “GCTCAATGTTTTACATGTACATATATATATATATAT [XGTACX_site8210]”: the “gcPBM binding intensity (ln)” value was determined as 10.2 ± 0.33.

On to “AGGTAGTTCTGTATCACACACATATATATATATATA [CACACA_site2214]”, for which the “gcPBM binding intensity (ln)” value amounted to 10.3 ± 0.47.

Turning to “AAAAACTTAATATTCACACATATATATATATATATA [CACACA_site5240]”, the “gcPBM binding intensity (ln)” value turned out to be 10.2 ± 0.45.

“ATATATATATATAAAGGTACACATTTATTAAATATA [XGTACX_site7102]”: the “gcPBM binding intensity (ln)” value is 10.1 ± 0.12.

In the case of “TATATAAATATACACCCACACACATATATATATATA [CACACA_site9247]”, the “gcPBM binding intensity (ln)” value was 10.2 ± 0.26.

Take “TTTGCAACATATAAAAGTACAAATAATATATTTATT [XGTACX_site890]”: the “gcPBM binding intensity (ln)” value worked out at 8.41 ± 0.43.

Turning to “ATAAAAAAAAGAAAAACACACACATATATATATATA [CACACA_site8243]”, the “gcPBM binding intensity (ln)” value is 10.2 ± 0.16.

As to “TAAATATATATAACATGTACATAAAATATATATATA [XGTACX_site4431]”, the “gcPBM binding intensity (ln)” value is 9.53 ± 0.13.

Source of the values: the supplement of paper PMC11417369.
